These results are taken from PubChem BioAssay (Tox21).

Experiment [1] is described as follows: Nuclear factor erythroid 2-related factor 2/antioxidant responsive element (Nrf2/ARE) small molecule agonists: qHTS cell viability counter screen in human keratinocytes (AID 1919968; active = well fitted curve in the direction sought with a large enough effect in the repeat runs; an effect the other way counts as inactive or inconclusive; also: nearly all actives have a fitted effect of over 55% in size; also: potency is read from the fitted curve at half-maximal effect). A digest of the protocol: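 Fluorescence read-out from CellTiter-Fluor after 1 h at 37 C. Wells held HaCaT-derived ARE-luciferase reporter cells (1,500/well) treated 23 h with DMSO-dissolved compounds. Run in the same wells as the luciferase agonist read.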

The nature of experiment [2]: Nuclear factor erythroid 2-related factor 2/antioxidant responsive element (Nrf2/ARE) small molecule agonists: luciferase reporter gene qHTS assay in human keratinocytes (AID 1919969). Also: nearly all actives have a fitted effect of over 35% in size. Also: potency is read from the fitted curve at half-maximal effect. Background: In a reporter assay the amount or activity of a reporter protein is the signal.
The target in experiment [3] is Gonadotropin-releasing hormone receptor (Homo sapiens) (UniProt P30968). Description: Human gonadotropin-releasing hormone receptor (GnRHR) small molecule agonists, calcium flux assay in GnRHR-HEK293 cells (AID 1920063). Also: nearly all actives have a fitted effect of over 35% in size. Summed up: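 Calcium-dye fluorescence, Ex/Em=480/540, recorded every 1 sec over 3 min after compound addition to GnRHR-HEK293 cells. Cells had been seeded 18 hours earlier and dye-loaded for 1 hour at 37 C. Fifteen concentrations, triplicates.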
Chain of Gonadotropin-releasing hormone receptor (Homo sapiens) (P30968 whole entry, looked up): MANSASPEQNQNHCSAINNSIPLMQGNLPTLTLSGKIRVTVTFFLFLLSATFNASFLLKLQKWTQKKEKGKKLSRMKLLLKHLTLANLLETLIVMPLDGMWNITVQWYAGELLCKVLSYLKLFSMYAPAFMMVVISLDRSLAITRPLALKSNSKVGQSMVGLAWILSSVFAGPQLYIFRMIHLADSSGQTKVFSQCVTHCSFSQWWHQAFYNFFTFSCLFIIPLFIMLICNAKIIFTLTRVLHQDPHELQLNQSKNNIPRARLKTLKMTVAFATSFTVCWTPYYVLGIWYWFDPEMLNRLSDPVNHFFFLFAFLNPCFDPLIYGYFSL
(Calcium flux is commonly read through the fluorescence of an indicator in the cells.)

The target of experiment [4] is KiSS-1 receptor (Homo sapiens) (UniProt Q969F8). Description: Human kisspeptin (KISS1R) small molecule agonists, calcium flux assay in KISS1R-HEK293 cells (AID 1920064; active = well fitted curve in the direction sought with a large enough effect in the repeat runs; an effect the other way counts as inactive or inconclusive). Summed up:
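Calcium flux read-out: kinetic fluorescence at Ex/Em=480/540, 1 s intervals over 3 min, after pin-tool compound addition to dye-loaded KISS1R-HEK293 cells. Fifteen concentrations, triplicates.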

Experiment [5] in a line: G protein-coupled receptor (GPCR) small molecule agonists, calcium flux assay: HEK293 wild type cell line counter screen (AID 1920065). A digest of the protocol: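 Agonist mode; 18 h seeding at 37 C, 1 h dye load at 37 C; compounds pinned from DMSO, ATP as positive control; kinetic fluorescence 480/540 nm, 3 min, 1 s reads; 15 concentrations, triplicate.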
The nature of experiment [6]: p53 small molecule agonists, cell-based qHTS assay with rat liver microsomes (AID 1963578). A digest of the protocol:
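Fluorescence from a beta-lactamase reporter under a p53 response element was measured after cells had been incubated 16 h at 37 C with test compound and rat liver microsomes plus NADPH (0.5 mg/mL final each).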
On the technique in general: In qHTS, concentration-response curves come from the screen itself.

Experiment [7] can be described thus: p53 small molecule agonists, cell-based qHTS assay with human liver microsomes: qHTS cell viability counter screen (AID 1963579). Also: nearly all actives have a fitted effect of over 45% in size. Summed up: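 Seed p53RE-bla cells at 4,000 per well; incubate 5 h at 37 C; add compound, human liver microsomes and NADPH; incubate 16 h at 37 C; add CellTiter-Glo; after 30 min at room temperature, read luminescence.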
A short description of experiment [8]: p53 small molecule agonists, cell-based qHTS assay with rat liver microsomes: qHTS cell viability counter screen (AID 1963580). Also: nearly all actives have a fitted effect of over 45% in size. A digest of the protocol:
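Cytotoxicity counter screen: intracellular ATP measured by CellTiter-Glo luminescence in the same wells as the beta-lactamase reporter read, on HCT-116 p53RE-bla cells exposed 16 h at 37 C to compounds with rat liver microsomes and NADPH, each 0.5 mg/mL final.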

The nature of experiment [9]: p53 small molecule agonists, cell-based qHTS assay: qHTS cell viability counter screen (AID 1963581). Also: nearly all actives have a fitted effect of over 45% in size. Summed up:
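Cytotoxicity read-out: ATP-based luminescence (CellTiter-Glo, 30 min RT) measured in the same wells as the p53 reporter assay, HCT-116 p53RE-bla cells, 16 h compound exposure at 37 C.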

A short description of experiment [10]: p53 small molecule agonists, cell-based qHTS assay (AID 1963582; active = well fitted activation curve with a large enough effect in the signal ratio in the repeat runs, not every such curve was filed as active; the % refers to the signal ratio; also: potency is read from the fitted curve at half-maximal effect). Summed up: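 Fluorescence intensity read-out of a beta-lactamase reporter under a p53 response element. Cells were exposed to DMSO-dissolved compounds for 16 h at 37 C, then developed with FRET substrate for 2 h at RT.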
Experiment [11] has as its target 5-hydroxytryptamine receptor 2A (Homo sapiens) (UniProt P28223). Description: 5-hydroxytryptamine receptor 2A (HTR2A) small molecule agonists, cell-based qHTS assay (AID 1963587). Also: nearly all actives have a fitted effect of over 30% in size. A digest of the protocol:
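CHO cells stably expressing human HTR2A, plated 18 h, loaded with calcium dye 1 h at 37 C. Agonist mode: compounds added and intracellular calcium fluorescence recorded kinetically for 2 min at 1 sec intervals.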

For experiment [12], the target named is Muscarinic acetylcholine receptor M1 (Homo sapiens) (UniProt P11229). Description: Cholinergic receptor muscarinic 1 (CHRM1) small molecule agonists, cell-based qHTS assay (AID 1963589). Also: nearly all actives have a fitted effect of over 35% in size. Summed up:
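Calcium flux read-out: kinetic fluorescence at 1 sec intervals after pin-tool compound addition to dye-loaded CHRM1-CHO cells (human M1). Agonist mode; 15 concentrations tested in triplicate independent runs.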

The nature of experiment [13]: cAMP Responsive Elements (CRE) small molecule antagonists, cell-based qHTS assay (AID 1963591; active = well fitted inhibition curve with a large enough effect in the signal ratio in the repeat runs, not every such curve was filed as active; the % refers to the signal ratio). Summed up:
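HEK293T CRE-bla; 18 h preincubation; compound pin-transfer; NKH477 0.25 uM final, 3 h, 37 C; LiveBLAzer FRET substrate 2 h RT.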

In experiment [14] the target is Beta-2 adrenergic receptor (Homo sapiens) (UniProt P07550). Description: Adrenergic beta2 receptor (ADRB2) small molecule antagonists, cell-based qHTS assay (AID 1963592). Also: series mostly up to about 92 µM; nearly all actives have a fitted effect of over 50% in size. A digest of the protocol:
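Assay format: CHO-ADRB2 cells, 18-20hr seeding at 37C/5% CO2, then compound plus 1nM isoproterenol agonist mix for 0.5hr RT. Homogeneous time-resolved fluorescence cAMP detection after 1hr, expressed as 665/615 nm ratio.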

In experiment [15] the target is D(2) dopamine receptor (Homo sapiens) (UniProt P14416). Description: Dopamine D2 receptor (DRD2) small molecule agonists, cell-based qHTS assay (AID 1963594). Also: nearly all actives have a fitted effect of over 35% in size. Summed up:
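HEK293 cells stably expressing human DRD2, pre-treated with PDE inhibitor Ro20-1724 (0.1 mM final) and compound 10 min at room temperature, then stimulated with NKH477 (200nM […]) for 30 min. cAMP read by HTRF (665/620 nm).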

For experiment [16] the target is unchanged. Description: Dopamine D2 receptor (DRD2) small molecule antagonists, cell-based qHTS assay (AID 1963595; active = well fitted inhibition curve with a large enough effect in the signal ratio in the repeat runs, with a control signal flat; the % refers to the signal ratio). Summed up: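 Stable D2 receptor HEK293 line, 24 h after seeding. Compound preincubated 10 min, then quinpirole (12 nM) with forskolin analogue NKH477 (200 nM), 30 min, room temperature. Detection by time-resolved FRET of cAMP.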
Experiment [17] addresses 5-hydroxytryptamine receptor 2A (Homo sapiens) (UniProt P28223). Description: 5-hydroxytryptamine receptor 2A (HTR2A) small molecule antagonists, cell-based qHTS assay (AID 1963586). Also: nearly all actives have a fitted effect of over 45% in size. A digest of the protocol:
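CHO cells stably expressing human HTR2A were plated for 18 h at 37 C, then loaded with calcium dye for 1 h. Compounds were preincubated 5 min at room temperature before DOI (4 nM solution) was added. Kinetic fluorescence was read for 3 min.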

Experiment [18] is described as follows: cAMP Responsive Elements (CRE) small molecule agonists, cell-based qHTS assay (AID 1963590). A digest of the protocol: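 Beta-lactamase reporter readout: LiveBLAzer B/G FRET substrate, 2 h at room temperature, added after 3 h compound treatment of CRE-bla HEK 293T cells at 37 C/5% CO2.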
Experiment [19] deals with Muscarinic acetylcholine receptor M1 (Homo sapiens) (UniProt P11229). Description: Cholinergic receptor muscarinic 1 (CHRM1) small molecule antagonists, cell-based qHTS assay (AID 1963588). Also: nearly all actives have a fitted effect of over 40% in size. A digest of the protocol: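 Compounds were tested at 15 concentrations in three independent runs. Dye-loaded CHRM1-CHO cells were exposed 5 min at room temperature before stimulation by acetylcholine added at 50nM. Intracellular calcium was read kinetically on FDSS for 3 min.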
Chain of Muscarinic acetylcholine receptor M1 (Homo sapiens) (P11229 whole entry, looked up): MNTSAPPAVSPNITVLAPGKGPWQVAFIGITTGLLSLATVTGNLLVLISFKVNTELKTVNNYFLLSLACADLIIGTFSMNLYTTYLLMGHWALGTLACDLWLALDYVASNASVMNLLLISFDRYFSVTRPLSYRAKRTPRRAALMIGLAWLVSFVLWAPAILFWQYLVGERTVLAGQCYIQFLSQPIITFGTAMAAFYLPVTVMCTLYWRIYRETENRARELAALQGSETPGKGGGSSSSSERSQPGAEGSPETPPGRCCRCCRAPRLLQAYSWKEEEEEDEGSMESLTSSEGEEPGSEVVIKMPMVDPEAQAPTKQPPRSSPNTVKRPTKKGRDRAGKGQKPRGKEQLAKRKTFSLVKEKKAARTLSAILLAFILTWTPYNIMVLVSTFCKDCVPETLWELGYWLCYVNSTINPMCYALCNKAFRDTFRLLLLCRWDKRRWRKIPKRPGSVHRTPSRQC

A number with no mark means an inactive call. Records with an inconclusive call do not appear. Activity calls are given as the source filed them. Unless noted, calls follow the shape of the full dose curve.

Chain of D(2) dopamine receptor (Homo sapiens) (P14416 whole entry, looked up): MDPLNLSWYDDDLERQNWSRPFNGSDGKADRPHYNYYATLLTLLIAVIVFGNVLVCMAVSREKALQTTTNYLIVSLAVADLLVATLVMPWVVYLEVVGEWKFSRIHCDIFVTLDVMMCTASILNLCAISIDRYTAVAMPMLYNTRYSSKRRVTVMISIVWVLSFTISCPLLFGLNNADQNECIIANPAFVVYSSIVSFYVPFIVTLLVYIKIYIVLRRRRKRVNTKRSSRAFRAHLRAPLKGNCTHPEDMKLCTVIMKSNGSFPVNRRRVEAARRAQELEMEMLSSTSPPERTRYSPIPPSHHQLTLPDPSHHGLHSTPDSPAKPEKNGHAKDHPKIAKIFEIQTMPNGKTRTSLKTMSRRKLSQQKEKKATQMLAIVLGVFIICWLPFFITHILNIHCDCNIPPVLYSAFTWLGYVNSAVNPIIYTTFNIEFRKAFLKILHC
Chain of 5-hydroxytryptamine receptor 2A (Homo sapiens) (P28223 whole entry, looked up): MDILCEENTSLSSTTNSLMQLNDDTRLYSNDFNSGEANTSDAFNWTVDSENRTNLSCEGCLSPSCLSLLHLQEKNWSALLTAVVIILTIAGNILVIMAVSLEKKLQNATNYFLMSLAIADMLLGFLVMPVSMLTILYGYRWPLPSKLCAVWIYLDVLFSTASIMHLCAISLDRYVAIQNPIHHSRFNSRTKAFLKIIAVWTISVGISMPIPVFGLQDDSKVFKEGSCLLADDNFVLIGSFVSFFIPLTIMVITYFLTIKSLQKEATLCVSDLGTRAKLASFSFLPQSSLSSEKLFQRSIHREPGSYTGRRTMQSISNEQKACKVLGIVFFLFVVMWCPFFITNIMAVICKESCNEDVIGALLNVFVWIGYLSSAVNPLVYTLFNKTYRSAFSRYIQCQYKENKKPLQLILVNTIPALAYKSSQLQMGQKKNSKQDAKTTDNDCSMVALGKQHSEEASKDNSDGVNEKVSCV
Chain of KiSS-1 receptor (Homo sapiens) (Q969F8 whole entry, looked up): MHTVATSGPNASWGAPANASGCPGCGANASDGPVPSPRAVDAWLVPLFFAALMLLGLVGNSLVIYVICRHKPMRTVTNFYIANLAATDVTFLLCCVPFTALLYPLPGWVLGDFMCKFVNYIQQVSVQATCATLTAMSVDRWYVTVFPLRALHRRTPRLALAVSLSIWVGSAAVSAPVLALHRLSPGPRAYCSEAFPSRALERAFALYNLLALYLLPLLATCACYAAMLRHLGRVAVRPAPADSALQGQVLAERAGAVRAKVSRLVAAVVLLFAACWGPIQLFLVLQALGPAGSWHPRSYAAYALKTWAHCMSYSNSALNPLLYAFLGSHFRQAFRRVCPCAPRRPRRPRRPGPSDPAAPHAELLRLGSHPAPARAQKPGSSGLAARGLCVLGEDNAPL
Chain of Beta-2 adrenergic receptor (Homo sapiens) (P07550 whole entry, looked up): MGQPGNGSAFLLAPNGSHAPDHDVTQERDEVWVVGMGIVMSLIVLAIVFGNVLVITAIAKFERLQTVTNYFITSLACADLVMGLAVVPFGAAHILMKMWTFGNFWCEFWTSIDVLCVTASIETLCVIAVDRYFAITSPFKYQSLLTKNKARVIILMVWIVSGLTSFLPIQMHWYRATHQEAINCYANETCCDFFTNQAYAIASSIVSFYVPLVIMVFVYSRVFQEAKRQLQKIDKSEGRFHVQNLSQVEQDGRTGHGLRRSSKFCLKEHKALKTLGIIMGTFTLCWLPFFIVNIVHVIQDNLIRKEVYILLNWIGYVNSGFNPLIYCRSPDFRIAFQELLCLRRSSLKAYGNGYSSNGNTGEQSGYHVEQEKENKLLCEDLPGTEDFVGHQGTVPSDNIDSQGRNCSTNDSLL

Regarding `O=C(Nc1ccc([N+](=O)[O-])cc1)Nc1ccc([N+](=O)[O-])cc1`, the Potency result in [1], in [2], in [3], in experiment [6], in experiment [7] and in experiment [8] was “inactive” in each case. In addition, the Potency entry in experiment [9], in experiment [10], in [11], in experiment [12], in experiment [13] and in experiment [14] was “inactive” in each case. Also, the Potency entry in [15] and in experiment [16] was “inactive” throughout. Moreover, the result in experiment [4] and in experiment [5] was inactive.

For the compound `C[C@@H]1[C@H](O)[C@@H](C)/C=C/C=C\C=C\C=C\C=C\C=C\C=C\[C@H](O[C@@H]2O[C@H](C)[C@@H](O)[C@H](N)[C@@H]2O)C[C@@H]2O[C@](O)(C[C@@H](O)C[C@@H](O)[C@H](O)CC[C@@H](O)C[C@@H](O)CC(=O)O[C@H]1C)C[C@H](O)[C@H]2C(=O)O` (stereo in doubt), the Potency entry in experiment [1], in experiment [3], in experiment [6], in [7], in experiment [8] and in experiment [9] was “inactive” in each case. For the same compound, the Potency entry in [10], in experiment [14], in experiment [15] and in [16] was “inactive” each time. Also, in [2], the Potency was 68.6 µM (active). Also, the result in experiment [4] and in [5] was inactive.

Turning to `Cc1c(C(C)C)c(=O)n(-c2ccccc2)n1C`, the Potency result in [1], in [2], in experiment [3], in experiment [6], in experiment [7] and in experiment [8] was “inactive” each time. Besides, the Potency entry in [9], in experiment [10], in experiment [17], in experiment [11], in experiment [12] and in [18] was “inactive” each time. Further, the Potency entry in experiment [14], in [15] and in experiment [16] was “inactive” each time. In addition, the result in experiment [4] and in experiment [5] was inactive.

Turning to `O=C1C(CCS(=O)c2ccccc2)C(=O)N(c2ccccc2)N1c1ccccc1` (stereo unspecified), the Potency result in [1], in experiment [2], in experiment [3], in experiment [6], in experiment [7] and in experiment [8] was “inactive” each time. The Potency result in [9], in experiment [10], in [18], in [13], in experiment [14] and in experiment [15] was “inactive” each time. Also, the Potency entry in [16] was “inactive”. In addition, the outcome in [4] and in [5] was inactive.

For the compound `Cc1cccc(C)c1C`, the Potency result in experiment [1], in experiment [2], in [3], in experiment [6], in experiment [7] and in [8] was “inactive” each time. In addition, the Potency result in [9], in experiment [10], in [17], in experiment [11], in experiment [19] and in experiment [18] was “inactive” in each case. Moreover, the Potency entry in [13], in experiment [14], in experiment [15] and in experiment [16] was “inactive” each time. Also, the result in experiment [4] and in experiment [5] was inactive.

In the case of `CCC1NC(=O)c2cc(S(N)(=O)=O)c(Cl)cc2N1` (stereo unspecified), the Potency result in [1], in experiment [2], in [3], in [6], in experiment [7] and in experiment [8] was “inactive” each time. The Potency entry in [10], in experiment [17], in experiment [19], in experiment [12], in experiment [13] and in experiment [14] was “inactive” in each case. In addition, the Potency result in experiment [15] is “inactive”. Besides, the outcome in experiment [4] and in experiment [5] was inactive.

Take `CC(=O)OC[C@H]1O[C@@H](n2ncc(=O)[nH]c2=O)[C@H](OC(C)=O)[C@@H]1OC(C)=O`: the Potency entry in experiment [1], in experiment [2], in experiment [3], in experiment [6], in experiment [7] and in [8] was “inactive” throughout. Further, the Potency entry in experiment [9], in experiment [18], in experiment [13], in experiment [14], in experiment [15] and in [16] was “inactive” in each case. Moreover, the result in experiment [4] and in experiment [5] was inactive. Besides, the Potency in experiment [10] is 0.5 µM (active).

On to `C=CC(=O)OCC(O)COc1ccccc1` (stereo unspecified), for which the Potency in [1] is 61.1 µM (active); in experiment [2], 68.6 µM (active). Moreover, the Potency entry in experiment [3], in experiment [6], in [7], in [8], in experiment [9] and in experiment [17] was “inactive” throughout. Also, the Potency entry in experiment [11], in experiment [19], in experiment [12], in experiment [14], in experiment [15] and in experiment [16] was “inactive” in each case. Besides, the result in experiment [4] and in [5] was inactive.

`C/C=C/C=C/COC(=O)C(C)C`: the Potency entry in experiment [1], in experiment [3], in experiment [6], in experiment [7], in experiment [8] and in [9] was “inactive” throughout. In addition, the Potency result in experiment [10], in experiment [17], in experiment [11], in experiment [19], in experiment [14] and in experiment [15] was “inactive” each time. For the same compound, in experiment [16], the Potency entry is “inactive”. The Potency in experiment [2] is 68.6 µM (active). Also, the result in experiment [4] and in [5] was inactive.
